# Measured values as given in ChEMBL document CHEMBL2218924, “A broad activity screen in support of a chemogenomic map for kinase signalling research and drug discovery” (Biochem J, 2013).
# How the values were obtained:
# [1] = molecular target: T1, Casein kinase II (Homo sapiens) (UniProt P67870+P68400+P19784); conditions: at 1 µM
# [2] = molecular target: T1, Casein kinase II (Homo sapiens); conditions: at 10 µM
# [3] = molecular target: Casein kinase II subunit alpha' (Homo sapiens) (UniProt P19784); conditions: at 1 µM
# [4] = molecular target: Casein kinase II subunit alpha' (Homo sapiens) (UniProt P19784); conditions: at 10 µM
# [5] = molecular target: Dual specificity protein kinase CLK2 (Homo sapiens) (UniProt P49760); conditions: at 1 µM
# [6] = molecular target: Dual specificity protein kinase CLK2 (Homo sapiens) (UniProt P49760); conditions: at 10 µM
# [7] = molecular target: Dual specificity protein kinase CLK3 (Homo sapiens) (UniProt P49761); conditions: at 1 µM
# [8] = molecular target: Dual specificity protein kinase CLK3 (Homo sapiens) (UniProt P49761); conditions: at 10 µM
# [9] = molecular target: Tyrosine-protein kinase CSK (Homo sapiens) (UniProt P41240); conditions: at 1 µM
# [10] = molecular target: Tyrosine-protein kinase CSK (Homo sapiens) (UniProt P41240); conditions: at 10 µM
# Casein kinase II subunit alpha' (Homo sapiens), sequence (P19784 whole entry, looked up): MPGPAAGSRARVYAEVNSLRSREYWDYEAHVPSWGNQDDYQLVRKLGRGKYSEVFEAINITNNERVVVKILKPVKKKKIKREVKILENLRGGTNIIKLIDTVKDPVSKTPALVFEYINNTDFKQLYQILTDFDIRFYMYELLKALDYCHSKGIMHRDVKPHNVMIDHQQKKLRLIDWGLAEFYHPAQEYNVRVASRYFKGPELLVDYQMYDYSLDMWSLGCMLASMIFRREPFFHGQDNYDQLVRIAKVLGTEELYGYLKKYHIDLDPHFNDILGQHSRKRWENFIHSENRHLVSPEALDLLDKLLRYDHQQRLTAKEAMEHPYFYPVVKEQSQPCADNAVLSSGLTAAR
# T1 sequence (P19784 whole entry, looked up): as above
# T1 sequence (P67870 whole entry, looked up): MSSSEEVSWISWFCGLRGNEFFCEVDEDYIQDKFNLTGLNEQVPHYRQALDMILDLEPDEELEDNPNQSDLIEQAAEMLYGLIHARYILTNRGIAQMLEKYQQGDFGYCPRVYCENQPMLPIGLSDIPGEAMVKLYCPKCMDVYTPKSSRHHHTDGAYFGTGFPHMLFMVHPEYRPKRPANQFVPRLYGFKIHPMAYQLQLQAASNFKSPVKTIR
# T1 sequence (P68400 whole entry, looked up): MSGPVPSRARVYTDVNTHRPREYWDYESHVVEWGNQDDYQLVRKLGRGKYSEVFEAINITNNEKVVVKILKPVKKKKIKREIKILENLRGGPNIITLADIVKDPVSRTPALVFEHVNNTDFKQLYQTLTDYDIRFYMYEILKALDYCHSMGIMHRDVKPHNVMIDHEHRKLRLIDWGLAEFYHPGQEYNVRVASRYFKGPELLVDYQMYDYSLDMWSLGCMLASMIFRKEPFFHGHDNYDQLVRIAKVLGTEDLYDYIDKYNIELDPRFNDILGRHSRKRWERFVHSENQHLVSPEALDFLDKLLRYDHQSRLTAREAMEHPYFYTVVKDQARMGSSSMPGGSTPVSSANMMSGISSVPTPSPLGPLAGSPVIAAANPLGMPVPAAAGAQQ
# Dual specificity protein kinase CLK2 (Homo sapiens), sequence (P49760 whole entry, looked up): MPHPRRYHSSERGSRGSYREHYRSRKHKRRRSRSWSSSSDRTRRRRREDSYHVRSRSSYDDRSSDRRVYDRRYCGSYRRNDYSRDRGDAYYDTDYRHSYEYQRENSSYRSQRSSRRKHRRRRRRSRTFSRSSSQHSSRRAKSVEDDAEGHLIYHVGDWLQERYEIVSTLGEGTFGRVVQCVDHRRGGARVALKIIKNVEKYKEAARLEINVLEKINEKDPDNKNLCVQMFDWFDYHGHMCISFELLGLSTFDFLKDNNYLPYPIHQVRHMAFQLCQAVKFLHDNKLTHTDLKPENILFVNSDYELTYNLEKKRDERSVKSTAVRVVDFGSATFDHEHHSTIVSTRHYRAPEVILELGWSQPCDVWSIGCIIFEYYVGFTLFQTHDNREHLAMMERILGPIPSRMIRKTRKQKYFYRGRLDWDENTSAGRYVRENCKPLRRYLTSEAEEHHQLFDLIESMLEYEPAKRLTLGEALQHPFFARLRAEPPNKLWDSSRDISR
# Dual specificity protein kinase CLK3 (Homo sapiens), sequence (P49761 whole entry, looked up): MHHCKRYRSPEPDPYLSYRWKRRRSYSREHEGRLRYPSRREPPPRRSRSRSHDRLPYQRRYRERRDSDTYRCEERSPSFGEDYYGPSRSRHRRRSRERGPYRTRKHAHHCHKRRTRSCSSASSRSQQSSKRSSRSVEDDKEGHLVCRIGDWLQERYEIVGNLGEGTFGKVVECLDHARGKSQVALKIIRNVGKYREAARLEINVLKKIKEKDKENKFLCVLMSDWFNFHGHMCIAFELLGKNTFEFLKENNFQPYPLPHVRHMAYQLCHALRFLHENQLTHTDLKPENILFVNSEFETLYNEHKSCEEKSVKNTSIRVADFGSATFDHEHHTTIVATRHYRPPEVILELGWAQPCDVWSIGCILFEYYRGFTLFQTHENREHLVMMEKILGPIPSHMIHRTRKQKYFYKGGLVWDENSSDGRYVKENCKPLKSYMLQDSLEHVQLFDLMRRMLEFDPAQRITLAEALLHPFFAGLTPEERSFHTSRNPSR
# Tyrosine-protein kinase CSK (Homo sapiens), sequence (P41240 2-450 limits assumed): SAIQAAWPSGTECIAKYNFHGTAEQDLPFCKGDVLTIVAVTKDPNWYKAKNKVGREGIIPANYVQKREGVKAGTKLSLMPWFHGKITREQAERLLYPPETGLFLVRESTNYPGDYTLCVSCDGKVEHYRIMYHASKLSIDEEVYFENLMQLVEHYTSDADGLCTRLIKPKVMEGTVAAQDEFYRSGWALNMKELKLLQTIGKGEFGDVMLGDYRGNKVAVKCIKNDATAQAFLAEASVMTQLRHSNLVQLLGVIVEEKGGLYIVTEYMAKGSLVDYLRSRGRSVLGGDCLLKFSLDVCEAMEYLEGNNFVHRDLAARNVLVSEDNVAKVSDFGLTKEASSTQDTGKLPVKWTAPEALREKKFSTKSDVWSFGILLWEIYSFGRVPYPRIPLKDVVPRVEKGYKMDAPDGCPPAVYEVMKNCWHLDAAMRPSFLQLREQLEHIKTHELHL
structure (smiles),measurement,setting,value
Cn1nc2c3c(cccc31)C(=O)c1ccccc1-2,residual activity,[1],87%
same,residual activity,[2],59%
same,residual activity,[3],99%
same,residual activity,[4],65%
same,residual activity,[5],86%
same,residual activity,[6],83%
same,residual activity,[7],76%
same,residual activity,[8],66%
same,residual activity,[9],101%
same,residual activity,[10],90%
COc1ccc(OC)c2c(=S)c3ccccc3[nH]c12,residual activity,[1],103%
same,residual activity,[2],79%
same,residual activity,[3],81%
same,residual activity,[4],97%
same,residual activity,[5],99%
same,residual activity,[6],74%
same,residual activity,[7],90%
same,residual activity,[8],81%
same,residual activity,[9],109%
same,residual activity,[10],105%
O=Nc1c(-c2c(O)[nH]c3ccccc23)[nH]c2ccccc12,residual activity,[1],112%
same,residual activity,[2],78%
same,residual activity,[3],102%
same,residual activity,[4],58%
same,residual activity,[5],14%
same,residual activity,[6],4%
same,residual activity,[7],79%
same,residual activity,[8],54%
same,residual activity,[9],101%
same,residual activity,[10],78%
Cn1cc(/C=C2\C(=O)Nc3ccc(S(N)(=O)=O)cc32)c2ccccc21,residual activity,[1],79%
same,residual activity,[2],111%
same,residual activity,[3],124%
same,residual activity,[4],80%
same,residual activity,[5],35%
same,residual activity,[6],14%
same,residual activity,[7],45%
same,residual activity,[8],-3%
same,residual activity,[9],114%
same,residual activity,[10],92%
Cc1ccc(S(=O)(=O)/C=C/C#N)cc1,residual activity,[1],116%
same,residual activity,[2],98%
same,residual activity,[3],114%
same,residual activity,[4],103%
same,residual activity,[5],110%
same,residual activity,[6],112%
same,residual activity,[7],96%
same,residual activity,[8],96%
same,residual activity,[9],116%
same,residual activity,[10],105%
CO[C@H]1[C@@H](OC)C[C@H](C)[C@@H](OC)C2=CC(=O)C=C(NC(=O)/C(C)=C/C=C/[C@H](OC)[C@@H](OC(N)=O)/C(C)=C/[C@@H]1C)C2=O,residual activity,[1],88%
same,residual activity,[2],111%
same,residual activity,[3],99%
same,residual activity,[4],99%
same,residual activity,[5],100%
same,residual activity,[6],110%
same,residual activity,[7],88%
same,residual activity,[8],89%
same,residual activity,[9],108%
same,residual activity,[10],118%
Cc1ccc(NC2=CC(=O)c3sc(C)nc3C2=O)cc1,residual activity,[1],100%
same,residual activity,[2],101%
same,residual activity,[3],100%
same,residual activity,[4],107%
same,residual activity,[5],111%
same,residual activity,[6],109%
same,residual activity,[7],95%
same,residual activity,[8],88%
same,residual activity,[9],98%
same,residual activity,[10],95%
Cn1cnc2cc3c(Nc4cccc(Br)c4)ncnc3cc21,residual activity,[1],87%
same,residual activity,[2],119%
same,residual activity,[3],126%
same,residual activity,[4],89%
same,residual activity,[5],106%
same,residual activity,[6],75%
same,residual activity,[7],91%
same,residual activity,[8],112%
same,residual activity,[9],105%
same,residual activity,[10],97%
COc1cc2ncnc(Nc3ccc(O)c(Br)c3)c2cc1OC,residual activity,[1],58%
same,residual activity,[2],44%
same,residual activity,[3],97%
same,residual activity,[4],38%
same,residual activity,[5],80%
same,residual activity,[6],30%
same,residual activity,[7],82%
same,residual activity,[8],118%
same,residual activity,[9],90%
same,residual activity,[10],76%
COc1cc2ncnc(N3CCN(C(=O)Nc4ccc(Oc5ccccc5)cc4)CC3)c2cc1OC,residual activity,[1],87%
same,residual activity,[2],105%
same,residual activity,[3],111%
same,residual activity,[4],65%
same,residual activity,[5],84%
same,residual activity,[6],55%
same,residual activity,[7],64%
same,residual activity,[8],68%
same,residual activity,[9],109%
same,residual activity,[10],113%
Nc1ccc2ncnc(NCCc3ccc(Oc4ccccc4)cc3)c2c1,residual activity,[1],100%
same,residual activity,[2],101%
same,residual activity,[3],109%
same,residual activity,[4],100%
same,residual activity,[5],87%
same,residual activity,[6],69%
same,residual activity,[7],94%
same,residual activity,[8],92%
same,residual activity,[9],118%
same,residual activity,[10],91%
CC[n+]1c(/C=C/N(C)c2ccccc2)n(-c2ccccc2)c2ccc(-c3nc4ccccc4s3)cc21,residual activity,[1],109%
same,residual activity,[2],105%
same,residual activity,[3],134%
same,residual activity,[4],90%
same,residual activity,[5],109%
same,residual activity,[6],108%
same,residual activity,[7],91%
same,residual activity,[8],58%
same,residual activity,[9],103%
same,residual activity,[10],95%
O=C(Nc1cccc(Nc2nccc(Nc3cccc(C(F)(F)F)c3)n2)c1)C1CC1,residual activity,[1],75%
same,residual activity,[2],109%
same,residual activity,[3],108%
same,residual activity,[4],72%
same,residual activity,[5],71%
same,residual activity,[6],82%
same,residual activity,[7],76%
same,residual activity,[8],9%
same,residual activity,[9],115%
same,residual activity,[10],100%
Cc1nc2cc3nc(-c4cccs4)cnc3cc2n1C,residual activity,[1],102%
same,residual activity,[2],104%
same,residual activity,[3],130%
same,residual activity,[4],92%
same,residual activity,[5],114%
same,residual activity,[6],63%
same,residual activity,[7],99%
same,residual activity,[8],53%
same,residual activity,[9],110%
same,residual activity,[10],109%
COc1cccc(-c2cc(=O)c3ccccc3o2)c1N,residual activity,[1],94%
same,residual activity,[2],96%
same,residual activity,[3],119%
same,residual activity,[4],106%
same,residual activity,[5],116%
same,residual activity,[6],105%
same,residual activity,[7],90%
same,residual activity,[8],71%
same,residual activity,[9],104%
same,residual activity,[10],111%
Oc1ccc(Nc2nc(-c3ccc(Cl)cc3)cs2)cc1,residual activity,[1],101%
same,residual activity,[2],97%
same,residual activity,[3],100%
same,residual activity,[4],99%
same,residual activity,[5],118%
same,residual activity,[6],101%
same,residual activity,[7],92%
same,residual activity,[8],75%
same,residual activity,[9],98%
same,residual activity,[10],113%
CNc1cc2c(Nc3cccc(Br)c3)ncnc2cn1,residual activity,[1],90%
same,residual activity,[2],89%
same,residual activity,[3],118%
same,residual activity,[4],96%
same,residual activity,[5],113%
same,residual activity,[6],98%
same,residual activity,[7],95%
same,residual activity,[8],33%
same,residual activity,[9],109%
same,residual activity,[10],92%
O=C1Nc2ccccc2/C1=C1/Nc2ccccc2/C1=N\OCCC(O)CO (stereo not drawn),residual activity,[1],73%
same,residual activity,[2],22%
same,residual activity,[3],46%
same,residual activity,[4],3%
same,residual activity,[5],2%
same,residual activity,[6],4%
same,residual activity,[7],58%
same,residual activity,[8],25%
Oc1c2ccccc2c2c3c(cccc13)N=N2,residual activity,[1],60%
same,residual activity,[2],19%
same,residual activity,[3],59%
same,residual activity,[4],18%
same,residual activity,[5],36%
same,residual activity,[6],21%
same,residual activity,[7],72%
same,residual activity,[8],34%
same,residual activity,[9],105%
same,residual activity,[10],93%
COc1ccc(CNc2nc(N(CCO)CCO)nc3c2ncn3C(C)C)cc1,residual activity,[1],96%
same,residual activity,[2],101%
same,residual activity,[3],100%
same,residual activity,[4],107%
same,residual activity,[5],48%
same,residual activity,[6],18%
same,residual activity,[7],87%
same,residual activity,[8],62%
same,residual activity,[9],106%
same,residual activity,[10],96%
